Assay outcomes deposited in PubChem BioAssay by several laboratories.
Rows were chosen to be rich in hits. Some 4.7% of all compounds tested hit in one or more screens of this group.
ADAM10 inh: human ADAM10 inhibitors, primary screen, biochemical, QFRET, HTS. Disintegrin and metalloproteinase domain-containing protein 10 (Homo sapiens), O14672. recombinant ADAM10, EDANS/DABCYL FRET peptide cleavage, 3 h. inhibition, % at 7 µM. 0.62% of 370,000 active;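 active = inhibition above a per-campaign cutoff equal to the mean of compounds falling between control-based bounds plus 3 SD, cut at about 20% in these data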
Target sequence (O14672 214-748 limits assumed): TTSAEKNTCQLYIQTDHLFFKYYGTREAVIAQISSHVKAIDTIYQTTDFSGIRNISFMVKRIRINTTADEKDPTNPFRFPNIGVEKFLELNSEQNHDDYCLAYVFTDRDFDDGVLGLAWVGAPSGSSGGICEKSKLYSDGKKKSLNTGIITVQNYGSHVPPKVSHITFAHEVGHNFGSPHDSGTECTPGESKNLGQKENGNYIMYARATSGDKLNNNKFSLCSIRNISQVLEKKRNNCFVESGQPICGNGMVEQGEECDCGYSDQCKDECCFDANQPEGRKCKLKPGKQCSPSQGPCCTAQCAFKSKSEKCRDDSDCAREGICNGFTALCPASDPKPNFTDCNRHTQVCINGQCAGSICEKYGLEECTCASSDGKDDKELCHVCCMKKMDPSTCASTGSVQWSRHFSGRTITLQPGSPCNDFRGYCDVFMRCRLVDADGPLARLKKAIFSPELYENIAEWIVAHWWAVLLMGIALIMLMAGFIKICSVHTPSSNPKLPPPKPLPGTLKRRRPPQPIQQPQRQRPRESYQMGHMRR
DSG3 Ab inh: inhibitors of pemphigus antibody binding to DSG3, primary screen, biochemical, bead-based, flow cytometry, scFv-GFP; Desmoglein-3 (Homo sapiens), P32926; DSG3-coupled beads, scFv-anti-DSG3-GFP binding; stronger effect = lower value; binding (percent of control), % at 10 µM; 0.48% of 310,000 active;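 active = binding more than 3 SD below its plate's average and above zero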;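 also: hits lower antibody fragment binding to DSG3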
ADAM17 inh: ADAM17 inhibitors, primary screen, biochemical, QFRET | Disintegrin and metalloproteinase domain-containing protein 17 (Homo sapiens), P78536 | recombinant ADAM17, EDANS/DABCYL FRET peptide cleavage | inhibition, % at 6.95 µM | 0.83% of 370,000 active | AID 720648, 2013;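 active = inhibition above the mean of compounds lying between control limits plus 3 SD, set per campaign, cut at about 8.5% in these data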
rCAG RNA binder: binders of r(CAG) RNA repeats, primary screen, biochemical, fluorescence. r(CAG) RNA repeat, TO-PRO-1 dye displacement fluorescence. inhibition, % at 3 µM. 1.3% of 370,000 active. AID 651821, 2012;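 active = inhibition above the plate cutoff, the mean of all test compounds on that plate plus 3 SD, cut at about 35% in these data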;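 also: higher means more dye released from RNA so lower well fluorescence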
KLK7 zymogen act: proKLK7 zymogen activators, primary screen, biochemical, fluorescence intensity. purified proKLK7, EDANS-DABCYL substrate fluorescence; 100% is mature enzyme control, 0% vehicle. Kallikrein-7 (Homo sapiens), P49862. AID 652039, 2013. activation, % at 7 µM. 0.9% of 370,000 active;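 active = activation above the mean of all tested compounds plus 3 SD, computed per campaign excluding outliers beyond control limits, cut at about 13% in these data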
MPTP inh: mitochondrial permeability transition pore inhibitors, primary screen, biochemical, isolated mouse mitochondria, absorbance; Ca2+ swelling absorbance, 30 min; inhibition, % at 10 µM; 1.4% of 360,000 active; AID 602449, 2012;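 active = inhibition of 50% or more, scaled per plate between neutral and stimulator controls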
Rh123 counter: fluorescence retest of MPTP screen hits in isolated mitochondria, single concentration; shares compounds with MPTP inh; membrane potential, Rhodamine 123 fluorescence; 78% of 5,000 active; inhibition, % at 10 µM; in the data active = inhibition above about 22%
MPTP swell DR: mitochondrial permeability transition pore inhibitors, dose response, biochemical, absorbance, uHTS hits | IC50, µM | isolated mitochondria swelling | shares compounds with MPTP inh | AID 651561, 2012 | 58% of 780 active; in the data active = IC50 below about 20 µM
MPTP counter DR: fluorescent counter-screen in isolated mitochondria, dose response, counter-screen for MPTP inhibitor project, biochemical, fluorescence, uHTS hits. 49% of 780 active. IC50, µM. isolated mitochondria counterscreen, fluorescence read-out. shares compounds with MPTP inh; in the data active = IC50 below about 80 µM
Each line names hits and unclear results; the compound was inactive in the other large screens (follow-up assays come after a bar, where shown).

C[C@H]1CN([C@@H](C)CO)C(=O)Cc2cc(NS(C)(=O)=O)ccc2O[C@@H]1CN(C)Cc1ccc(Cl)c(Cl)c1	none
Nc1nnc(CC(=O)N/N=C/c2cc([N+](=O)[O-])cc(Br)c2O)s1	rCAG RNA binder 59, MPTP inh 53 | Rh123 counter inactive
OCCN1CCN(c2nccn3ccnc23)CC1	none (no result: DSG3 Ab inh)
O=[N+]([O-])c1cc2c(c([N+](=O)[O-])c1)Nc1ccccc1O2	MPTP inh 55 | Rh123 counter 61
COc1cc(NCC(=O)Nc2cccc(S(=O)(=O)N3CCCCC3)c2)cc(OC)c1OC	none (no result: DSG3 Ab inh)
COc1ccc(CNC(=O)C2CCN(S(=O)(=O)c3ccc(N4CCCC4=O)cc3)CC2)cc1	none
COc1ccc(CCNCC(O)COc2cccc(C)c2)cc1OC (centres undefined)	none (no result: DSG3 Ab inh, MPTP inh)
CC(C)(C)c1ccc(/C=C/C(=O)Nc2ccncc2)cc1	MPTP inh 98.1 | Rh123 counter 92.2
Cn1cc([N+](=O)[O-])c(C(=O)Nc2cc(Oc3ccccc3)cc([N+](=O)[O-])c2)n1	none (no result: DSG3 Ab inh)
O=C(Nc1ccc(Cl)c(Cl)c1)Nc1ccon1	MPTP inh 69 | Rh123 counter 103
COc1ccc2nc(-c3ccc(CN4CCC(c5nc6ccccc6[nH]5)CC4)cc3)c(-c3ccccc3)nc2c1	none (no result: DSG3 Ab inh, MPTP inh)
COc1ccc(-c2cc(C(=O)NCc3ccc(C(F)(F)F)cc3)[nH]n2)c(C)c1	none (no result: DSG3 Ab inh)
O=C(Nc1ccc([N+](=O)[O-])cc1)Nc1ccc2c(c1)OCCO2	MPTP inh 95 | Rh123 counter 90
C=CCNc1cccc2c1S(=O)(=O)N[C@H](Cc1ccccc1)CO2	none (no result: DSG3 Ab inh, MPTP inh)
CC(=O)c1cccc(S(=O)(=O)Nc2ccc3nc(C)sc3c2)c1	MPTP inh 91 | Rh123 counter 57
COC(=O)[C@H](Cc1ccccc1)NC(=O)[C@H]1C[C@@]2(N3CCCC3)c3ccccc3N(C(=O)OC(C)(C)C)[C@H]2N1C(=O)OC(C)(C)C	none (no result: DSG3 Ab inh, MPTP inh)
CCc1c(C2(O)CCCCC2)[nH]c2cc(C(F)(F)F)ccc12	MPTP inh 82 (no result: ADAM10 inh, ADAM17 inh, rCAG RNA binder, KLK7 zymogen act) | Rh123 counter 86
c1ccc2c(c1)ncn2CCCCOc1ccc2c(c1)CCC2	MPTP inh 88 | Rh123 counter 96
C[C@]12CC[C@@H]3c4ccc(O)cc4CC[C@H]3[C@@H]1C[C@@H](O)[C@@H]2O	none
CCCOc1ccc(C(=O)C(CN2CCCC2)c2ccccc2)cc1 (centres undefined)	MPTP inh 79 | Rh123 counter inactive
CSc1nc2[nH]c(=O)n(O)c(=O)c2n1Cc1ccccc1	none
CN1C(=CC=C2C=C(I)C(=O)C(I)=C2)C(C)(C)c2ccccc21	DSG3 Ab inh 58.9, MPTP inh 66.6 | Rh123 counter inactive
CC(C)c1ccc(/C=N/NC(=O)c2cccc(Cl)c2)cc1	MPTP inh 74 | Rh123 counter 65
Cc1cc(C)n(CCc2nc(-c3ccco3)cs2)n1	MPTP inh 54.8 | Rh123 counter inactive | MPTP swell DR inactive | MPTP counter DR inactive
NC(=O)c1ccc(N2CCN(S(=O)(=O)c3ccccc3)CC2)c([N+](=O)[O-])c1	MPTP inh 73 | Rh123 counter 21
CCCCn1c(=O)[nH]c(=O)c2c1nc(-c1ccc(-c3ccc(F)cc3)o1)n2C	none (no result: DSG3 Ab inh, MPTP inh)
Brc1ccc2ncnc(NCc3ccccc3)c2c1	MPTP inh 59 | Rh123 counter 88
CN1CCN(c2nc(-c3ccccc3)nc(-c3ccccc3)c2C#N)CC1	MPTP inh 68.8 | Rh123 counter inactive | MPTP swell DR 16.7 | MPTP counter DR inactive
COc1ccc(N2CCN(CCCNC(=O)COc3ccc(F)cc3)CC2)cc1	none (no result: DSG3 Ab inh, MPTP inh)
Cc1c(Cl)cccc1NC(=S)N1CCCN(Cc2ccc(F)cc2)C1	none
CCN(CC)c1ncnc2c1ncn2[C@H]1CN(Cc2ccccc2)C[C@@H](COC(C)=O)O1	none (no result: DSG3 Ab inh)
CC1CCN(S(=O)(=O)c2ccc(C(=O)Nc3ccccc3-c3nc4ccccc4[nH]3)cc2)CC1	MPTP inh 94 | Rh123 counter 64
O=C(Cc1ccc(Cl)cc1)Nc1cccc(S(=O)(=O)N2CCCCC2)c1	none
Cc1ccccc1OCCCCn1cnc2ccccc21	MPTP inh 93 | Rh123 counter 89
Clc1ccc(OCCN2CCN(c3ncnc4sccc34)CC2)cc1	MPTP inh 100 | Rh123 counter 101
N#Cc1c(NC(=O)CSc2ccccn2)oc(-c2ccccc2)c1-c1ccccc1	none
COc1ccc2cc(-c3ccccc3)ncc2c1	none
Cc1cccc2c1-c1sc(C(=O)Nc3nccs3)cc1CO2	none
Oc1c(CN2CCOCC2)cc(CN2CCOCC2)c(O)c1O	none
Cc1nc2ccc(NS(=O)(=O)c3ccc(C)c(C)c3)cc2s1	MPTP inh 96 | Rh123 counter 94
CCCCCC[N+](C)(C)CC/C=C1/c2ccccc2Sc2ccc(Cl)cc21	none (no result: DSG3 Ab inh)
Cc1ccc2c(c1)C1CN(C)CCC1N2C(=O)Nc1ccc(Cl)cc1 (centres undefined)	MPTP inh 87 | Rh123 counter 94
O=C(Nc1cccc(Cl)c1)Nc1cc(S(=O)(=O)N2CCOCC2)ccc1N1CCCC1	MPTP inh 87 | Rh123 counter 75
O=C(Nc1ccccc1Br)C1CCC(=O)N1Cc1ccccc1Cl (centres undefined)	MPTP inh 66 | Rh123 counter 78
CC(C)c1ccc(CNc2c([N+](=O)[O-])c(=O)oc3ccccc23)cc1	MPTP inh 87.1 | Rh123 counter 94.5
Cc1ccc(S(=O)(=O)Nc2ccccc2CNc2ncc(Br)cc2Br)cc1	none
Cc1ccc2ccccc2c1C(O)c1ncc(-c2ccccc2F)[nH]1 (centres undefined)	none (no result: DSG3 Ab inh)
O=C(Nc1ccc(Cl)cc1)N1CCC(c2nc(-c3ccc(F)cc3)no2)CC1	MPTP inh 90.3 | Rh123 counter 75.6
CN(Cc1ccc(Br)cc1)CC(O)COc1cccc(Br)c1 (centres undefined)	MPTP inh 60 (no result: DSG3 Ab inh) | Rh123 counter inactive | MPTP swell DR inactive | MPTP counter DR 43
CCc1c(C)nc2ncnn2c1NCCc1ccc(Cl)cc1	MPTP inh 90 | Rh123 counter 40
